Screening data as filed in PubChem.
WRN inhibitor: inhibitors of human WRN helicase | AID 651768 | Potency, µM (highest dose often 114 µM), most hits filed as inhibitors | 0.46% of 360,000 active | Q14191 | WRN helicase unwinding, fluorescent forked duplex, kinetic; further: nearly all actives have a fitted effect of over 55% in size
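Fluorescence dequenching readout, ex 525 nm/em 598 nm, kinetic mode: forked duplex DNA (100 nM final) with adjacent fluorophore and quencher unwound by WRN (20 nM final) with 2 mM ATP. Compound preincubation 15 min, room temperature.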
POLH inh: DNA polymerase eta (human) inhibition; recombinant Pol eta, fluorescent DNA replication assay; Potency, µM (highest dose often 114 µM), most hits filed as inhibitors; 1.2% of 390,000 active
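Fluorescent replication assay: 50 nM final substrate added after a 15 min room-temperature compound preincubation with 10 nM enzyme. Signal taken at 0 min and again at 10 min.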
POLI inh: inhibitors of human DNA polymerase iota; AID 588590; Q9UNA4; Potency, µM (top dose mostly 115 µM), actives largely listed as inhibitors; 1% of 390,000 active; Pol iota fluorescent replication assay, 10 min
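Fluorescent replication assay read twice, at 0 min and 10 min after adding 50 nM (final) substrate. Enzyme (10 nM) and compounds were first incubated 15 min at room temperature; enzyme-free buffer wells were negative controls.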
FEN1 inh: inhibitors of human flap endonuclease 1 | Potency, µM (series often up to 114 µM), usual class: inhibitors | Recombinant FEN1 flap cleavage, fluorescence, 15 min | P39748 | 0.35% of 390,000 active; further: nearly all actives have a fitted effect of over 65% in size
Target sequence (P39748 whole entry, looked up): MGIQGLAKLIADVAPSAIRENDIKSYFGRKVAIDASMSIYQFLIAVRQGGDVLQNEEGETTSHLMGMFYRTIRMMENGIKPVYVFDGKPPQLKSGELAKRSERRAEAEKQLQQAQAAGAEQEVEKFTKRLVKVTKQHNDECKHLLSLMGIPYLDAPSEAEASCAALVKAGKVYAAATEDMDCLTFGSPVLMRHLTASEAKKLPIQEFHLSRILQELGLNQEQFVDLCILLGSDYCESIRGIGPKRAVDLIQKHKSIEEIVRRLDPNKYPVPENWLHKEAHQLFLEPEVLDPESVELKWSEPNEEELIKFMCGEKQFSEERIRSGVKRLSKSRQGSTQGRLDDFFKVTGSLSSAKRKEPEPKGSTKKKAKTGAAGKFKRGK
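In this screen, 50 nM flap DNA substrate was added to 10 nM FEN1 pretreated with compound for 15 min at room temperature; cleavage was followed with reads at 0 and 15 min, and Hill fitting gave concentration–response parameters.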
POLB inh: inhibitors of human DNA polymerase beta | Pol beta primer extension/strand displacement, fluorescence kinetic | Potency, µM (series often up to 114 µM), hits mostly inhibitors | 1.3% of 340,000 active | AID 485314
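Enzyme-only controls used 10 nM Pol beta; buffer lacking enzyme served as negative control. Compound preincubated 15 min, then 50 nM substrate added; 0 and 10 min reads at room temperature.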
Pol kappa inh: DNA polymerase kappa (human) inhibition | 0.53% of 400,000 active | AID 588579 | Potency, µM (titrated, usually from 107 µM), most hits filed as inhibitors | Q9UBT6 | purified Pol kappa, fluorescent DNA synthesis assay, 10 min
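Enzyme at 10 nM met test compounds for 15 min at room temperature. Substrate addition (50 nM final) began the reaction, which was monitored by fluorescence at 0 and 10 min.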
Of the large screens only hits and unclear results are named; the others gave an inactive call. Hits are enriched below; roughly 2.4% of the tested compounds scored in any of these assays. The call rests on the fitted dose curve; in most records, active means well fitted curve in the direction sought with a large enough effect; inconclusive means small, poorly fitted or top-dose-only effect, or another doubt; inactive means no such curve, though single readings can be large; an effect the other way counts as inactive or inconclusive.

O=C(N/N=C/c1c[nH]c2ccccc12)c1ccccc1Cl	none
Cc1ccc(C(=O)c2cn(Cc3ccc(Cl)cc3)c3nc(C)ccc3c2=O)cc1	none (no result: WRN inhibitor)
O=C(N/N=C/C=C/c1ccc([N+](=O)[O-])cc1)c1cccs1	WRN inhibitor inconclusive, POLH inh inconclusive, POLI inh inconclusive, POLB inh 7.1µM
O=C1CNC(=O)/C(=C/c2ccco2)N1	POLI inh inconclusive, Pol kappa inh 79µM
Cc1cccn2c(=O)c3cc(C(=O)NCCc4ccc(S(N)(=O)=O)cc4)n(C)c3nc12	POLH inh 79µM, POLB inh inconclusive (no result: WRN inhibitor)
O=C(Nc1ccc(Cl)c(Cl)c1)C1CCN(C(=O)c2ccco2)CC1	none (no result: POLB inh)
C#CCOCCOCCOCCNc1nc(N2CCN(C(=O)Cn3cc(CCCCN)nn3)CC2)nc(N2CCN(C(=O)Cn3cc(CCCN=C(N)N)nn3)CC2)n1	POLI inh 35µM, Pol kappa inh inconclusive (no result: POLB inh)
O=C(NCC1CCCO1)c1cccc2c1C(=O)c1ccc(N3CCC(Cc4ccccc4)CC3)cc1S2(=O)=O (centres undefined)	POLH inh inconclusive (no result: POLB inh)
CSc1ccc(NC(=O)Nc2ccc(C(=O)NCC(=O)O)cc2)cc1	POLH inh inconclusive, POLB inh 28µM
CCCc1ccc(C(=O)NNC(=O)c2ccc(Cl)cc2)cc1	POLH inh inconclusive, POLI inh inconclusive, POLB inh 32µM
CCCN(CCC)Cc1c(C(=O)N/N=C/c2ccncc2)nnn1-c1nonc1N	none
Cn1c(-c2ccc(F)cc2)cnc1SCC(=O)Nc1ccccc1N1CCOCC1	none
Cc1cc(C)cc(OCC(=O)N/N=C/c2ccco2)c1	none
C#CCOCCOCCOCCNc1nc(N2CCN(C(=O)CCCCCCCCCCNC(=O)Cn3cc(CCCCCN)nn3)CC2)nc(N2CCN(C(=O)CCCCCCCCCCNC(=O)Cn3cc(C[C@@H](C)O)nn3)CC2)n1	WRN inhibitor 25.1µM, POLH inh inconclusive, FEN1 inh 79.4µM (no result: POLB inh)
COc1cc(C(=O)Nc2cccc3cccnc23)cc(OC)c1OC	none
O=C(CSc1oc(-c2ccco2)nc1S(=O)(=O)c1ccc(Cl)cc1)c1ccc(Cl)cc1	POLI inh inconclusive, Pol kappa inh 50µM (no result: WRN inhibitor)
COc1cc(C(C)=O)ccc1OCc1cn(CC(=O)c2ccc(O)cc2)nn1	POLI inh 4.5µM, FEN1 inh inconclusive (no result: POLB inh)
O=C(Nc1ccc(C(=O)Nc2ccc(C(=O)Nc3ccc(S(=O)(=O)O)c4cc(S(=O)(=O)O)cc(S(=O)(=O)O)c34)cc2)cc1)Nc1ccc(C(=O)Nc2ccc(C(=O)Nc3ccc(S(=O)(=O)O)c4cc(S(=O)(=O)O)cc(S(=O)(=O)O)c34)cc2)cc1	Pol kappa inh 0.14µM (no result: WRN inhibitor, POLH inh, POLI inh, FEN1 inh, POLB inh)
O=C(O)c1ccccc1-c1c2cc(Br)c(=O)c(Br)c-2oc2c(Br)c(O)c(Br)cc12	Pol kappa inh 10µM (no result: WRN inhibitor, POLH inh, POLI inh, FEN1 inh, POLB inh)
CCOC(=O)c1nn(-c2ccc(F)cc2)c(C)c1C(C)=O	none
COc1ccc(-c2c[n+]3c4n2CCCCC4=C(c2ccccc2)C3)cc1	POLB inh 11µM
O=C(O)CN1C(=O)/C(=C\c2ccccc2OCc2ccc(Cl)cc2Cl)SC1=S	WRN inhibitor inconclusive, POLH inh 45µM, POLI inh inconclusive, POLB inh 20µM
CCOc1ccc(-c2csc(/C(C#N)=C\c3ccc(O)c([N+](=O)[O-])c3)n2)cc1	WRN inhibitor inconclusive, POLH inh 22µM, POLI inh inconclusive, FEN1 inh 79µM, POLB inh 28µM
O=C1CCCC2=C1C(c1ccc(O)c(O)c1)Nc1ccc3ccccc3c12 (centres undefined)	POLH inh inconclusive, POLI inh 79.4µM, Pol kappa inh inconclusive (no result: POLB inh)
Cn1c(=O)c2cc(C(=O)NC3CCCCCC3)sc2c2ccccc21	POLH inh inconclusive, POLB inh 8.9µM (no result: WRN inhibitor)
N#C/C(=C\c1c(Oc2ccc(F)cc2)nc2ccccn2c1=O)c1nc2ccccc2s1	POLI inh 20µM, FEN1 inh inconclusive, POLB inh inconclusive, Pol kappa inh inconclusive (no result: WRN inhibitor)
O=C1Oc2ccccc2C(=O)/C1=C\N1CCN(c2ccccc2)CC1	none
Cc1ccn2c(=O)nc(SCC(=O)OCc3ccccc3)nc2c1	POLH inh 50.1µM, POLI inh 44.7µM, Pol kappa inh inconclusive (no result: POLB inh)
COc1cccc(C2C(C(=O)/C=C/c3ccco3)=C(O)C(=O)N2CCN2CCOCC2)c1 (centres undefined)	POLI inh inconclusive
COc1ccc(C(=O)N2c3ccccc3CC2C)cc1OC (centres undefined)	POLI inh inconclusive
O=S(=O)(c1ccc(Cl)cc1)c1nc(-c2ccco2)oc1SCc1ccccc1F	none (no result: WRN inhibitor)
c1ccc(-c2nnc(-c3ccco3)o2)cc1	none
COc1cc(C(=O)N=C2SC3CS(=O)(=O)CC3N2c2ccccc2)cc(OC)c1OC (centres undefined)	none
COc1ccc(C2=Nn3c(nnc3-c3ccccc3Cl)SC2)cc1OCC1CC1	Pol kappa inh 40µM (no result: WRN inhibitor, POLB inh)
O=C(NC1CC1)C1CCN(S(=O)(=O)c2cc(Cl)ccc2Cl)CC1	none
COc1ccc(S[C@@H](CCN2CC[C@H](NC(=O)OCc3ccccc3)CCC2=O)c2ccccc2)cc1	none (no result: POLB inh)
CCn1c(C)cc(/C=C2\NC(=O)N(CC(=O)Nc3ccc(F)cc3)C2=O)c1C	none
COc1ccc(C(=O)Nc2ccc(-c3nnc4n3CCCCC4)cc2)cc1	none (no result: WRN inhibitor)
CN1C(C(=O)Nc2ccccn2)=C(O)c2sc(Cl)cc2S1(=O)=O	POLI inh 79µM, POLB inh inconclusive
Cc1ccc(OCC(=O)N/N=C/C=C/c2ccco2)c(Br)c1	POLI inh 50µM, Pol kappa inh 79µM
Cc1nn(CC(=O)N2CCN(c3ccccc3)CC2)c(C)c1[N+](=O)[O-]	none
COCCN(CC(=O)NCc1ccc2c(c1)OCO2)C(=O)CCC(=O)Nc1nccs1	none
Cc1ccc(NC(=O)CSc2nnc(-c3ccco3)c(-c3ccco3)n2)cc1	WRN inhibitor 40µM, POLH inh 11µM, POLI inh 11µM, FEN1 inh inconclusive, POLB inh 14µM, Pol kappa inh 40µM
COc1ccccc1NCCC(=O)O	none
COc1cccc(NS(=O)(=O)c2ccc3[nH]cc(C(=O)NC4CCCCC4)c(=O)c3c2)c1	POLH inh 89µM, POLI inh inconclusive, POLB inh inconclusive (no result: WRN inhibitor)
C=CS(=O)(=O)c1ccc(Oc2ccc(S(=O)(=O)C=C)cc2)cc1	WRN inhibitor inconclusive, POLH inh inconclusive, POLI inh 10µM
N/C(=N\OC(=O)c1ccc(Cl)c(Cl)c1)c1ccccn1	none
O=C(N/N=C/c1c(Cl)cccc1Cl)c1ccccc1F	none
COc1ccc(OC)c(NC(=O)NC2CCCCCCC2)c1	none
O=C(C[n+]1ccccc1Br)c1ccc2c(c1)CCCC2	POLI inh 71µM, Pol kappa inh inconclusive (no result: WRN inhibitor, POLH inh, POLB inh)
COc1cc(C(=O)NCc2nnnn2-c2ccc(C)c(C)c2)cc(OC)c1OC	none (no result: WRN inhibitor)
CCC(NC(=O)CCc1c(C)c2cc3c(C)c(C)oc3cc2oc1=O)C(=O)N[C@@H](Cc1ccccc1)C(=O)O (some centres undefined)	POLH inh inconclusive, POLB inh 32µM
Cn1c2ccccc2c(=O)c2c(=O)n(C3CCCCC3)c(-c3cccs3)nc21	FEN1 inh 56µM
COc1ccc2c3c(cccc13)C(=O)CC2	FEN1 inh 50µM
Cc1cc(C)c(OCC(=O)N/N=C/c2ccc3c(c2)OCO3)c(C)c1	none
